# According to PubChem BioAssay (NCATS):
# Values joined by “and” are separate entries in the source; they are usually repeats but may differ in a detail not shown here. Equal entries are not always repeated. Records with an inconclusive call do not appear. A call without a number means that no potency is given here. Some structures have more than one record in an assay (separate samples or runs), and their calls can disagree. Active and inactive are the calls of the source. Unless noted, the call rests on the fitted dose curve.
# Key:
# [1] = biological target: Peroxisome proliferator-activated receptor delta (Homo sapiens) (UniProt Q03181); experiment: qHTS assay for small molecule agonists of peroxisome proliferator-activated receptor delta signaling (AID 588534)
# Chain of Peroxisome proliferator-activated receptor delta (Homo sapiens) (Q03181 whole entry, looked up): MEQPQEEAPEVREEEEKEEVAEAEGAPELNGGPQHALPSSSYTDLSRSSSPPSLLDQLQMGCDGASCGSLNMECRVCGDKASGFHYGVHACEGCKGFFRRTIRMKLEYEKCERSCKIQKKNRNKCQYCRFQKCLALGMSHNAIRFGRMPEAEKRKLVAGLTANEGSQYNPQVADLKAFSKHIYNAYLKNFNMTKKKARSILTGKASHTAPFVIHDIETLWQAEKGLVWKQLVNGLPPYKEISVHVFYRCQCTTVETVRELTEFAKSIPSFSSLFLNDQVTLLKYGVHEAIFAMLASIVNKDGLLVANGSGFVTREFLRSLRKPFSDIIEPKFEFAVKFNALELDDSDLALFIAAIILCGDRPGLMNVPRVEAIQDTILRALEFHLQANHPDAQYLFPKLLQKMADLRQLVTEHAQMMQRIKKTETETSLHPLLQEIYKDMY
# Method in brief: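 Cells carrying a PPAR-delta beta-lactamase reporter were treated with compounds for 18 h at 37 °C in agonist mode. CCF4 fluorescence was read after 2 h; EC50 and efficacy from Hill fits.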
# [2] = biological target: Bile acid receptor (Homo sapiens) (UniProt Q96RI1); experiment: qHTS assay for small molecule antagonists of farnesoid X receptor signaling (AID 588526); further: potency means the concentration at half of the fitted maximal effect
# Chain of Bile acid receptor (Homo sapiens) (Q96RI1 whole entry, looked up): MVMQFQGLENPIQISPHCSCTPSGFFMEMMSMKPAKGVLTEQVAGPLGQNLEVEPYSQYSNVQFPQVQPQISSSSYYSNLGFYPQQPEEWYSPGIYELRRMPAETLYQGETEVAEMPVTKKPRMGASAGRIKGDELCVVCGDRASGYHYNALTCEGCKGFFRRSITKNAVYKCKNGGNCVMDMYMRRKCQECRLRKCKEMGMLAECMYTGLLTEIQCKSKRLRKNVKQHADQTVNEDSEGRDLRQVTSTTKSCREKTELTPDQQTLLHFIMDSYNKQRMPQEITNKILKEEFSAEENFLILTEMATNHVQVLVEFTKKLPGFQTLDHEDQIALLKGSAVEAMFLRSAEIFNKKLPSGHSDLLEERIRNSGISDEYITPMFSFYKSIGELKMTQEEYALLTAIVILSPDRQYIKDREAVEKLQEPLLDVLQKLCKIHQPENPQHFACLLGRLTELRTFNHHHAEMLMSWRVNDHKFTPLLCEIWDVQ
# Method in brief: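 Antagonist mode: titrated compounds tested against chenodeoxycholic acid stimulation (normalized to 50 uM CDCA and DMSO) in GeneBLAzer HEK293T cells for 16 h. Beta-lactamase read by CCF4 fluorescence; IC50 from Hill fits.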
# [3] = qHTS assay for small molecule antagonists of peroxisome proliferator-activated receptor delta signaling (AID 588535; active means well fitted inhibition curve with a large enough effect in the signal ratio, with a control signal flat, not every such curve was filed as active; the % refers to the signal ratio;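 on max response: cells co-treated with a PPAR-delta agonist as stimulator during compound exposure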); conditions: HEK293T PPARd-UAS-bla, beta-lactamase FRET ratio, 18 h; 460 nm channel
# Method in brief: (§1)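 Antagonist-mode beta-lactamase reporter (GeneBLAzer PPAR-delta-UAS-bla) in HEK293T cells, 2% charcoal/dextran FBS, 4000 cells/well. Compound titrations, 18 h at 37 C; CCF4 ratio read, IC50 and efficacy from Hill fits.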
# [4] = biological target: Peroxisome proliferator-activated receptor delta (Homo sapiens) (UniProt Q03181); experiment: as above
# Method in brief: as §1
# [5] = biological target: Vitamin D3 receptor (Homo sapiens) (UniProt P11473); experiment: qHTS assay for small molecule antagonists of vitamin D receptor signaling (AID 588541);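 further: receptor activated by calcitriol during compound treatment; series mostly up to about 77 µM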
# Chain of Vitamin D3 receptor (Homo sapiens) (P11473 whole entry, looked up): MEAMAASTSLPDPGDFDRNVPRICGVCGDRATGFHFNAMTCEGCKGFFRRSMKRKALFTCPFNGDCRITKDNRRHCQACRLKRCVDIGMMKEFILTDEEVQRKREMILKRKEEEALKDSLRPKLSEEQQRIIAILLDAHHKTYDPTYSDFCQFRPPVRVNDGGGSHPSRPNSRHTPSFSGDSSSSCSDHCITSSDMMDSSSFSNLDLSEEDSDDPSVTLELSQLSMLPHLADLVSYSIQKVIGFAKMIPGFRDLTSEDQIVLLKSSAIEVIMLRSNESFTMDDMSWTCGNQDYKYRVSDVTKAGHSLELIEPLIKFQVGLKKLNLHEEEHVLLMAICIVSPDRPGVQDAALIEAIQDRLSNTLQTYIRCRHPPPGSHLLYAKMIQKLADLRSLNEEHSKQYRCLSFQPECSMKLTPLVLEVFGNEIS
# Method in brief: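 VDR-UAS-bla HEK293T cells in 2% charcoal-stripped FBS were stimulated with 1-alpha,25-dihydroxyvitamin D3 (3 nM final) plus compound for 16 h at 37 C. The beta-lactamase CCF4 readout was normalized to 50 nM agonist and DMSO, and Hill fits gave IC50.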
# [6] = biological target: Vitamin D3 receptor (Homo sapiens) (UniProt P11473); experiment: qHTS assay for small molecule agonists of vitamin D receptor signaling (AID 588543)
# Method in brief: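 β-lactamase reporter, VDR-UAS-bla HEK293T, agonist mode. Cells plated 5 h at 37 °C, compound titration 16 h at 37 °C, CCF4 dye 2 h RT, ratio 460/530 nm. Hill fit → EC50, efficacy vs 50 nM 1α,25-(OH)2D3.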
# [7] = qHTS assay for small molecule agonists of retinoid X receptor alpha signaling (AID 588544); conditions: HEK293T RXRa-UAS-bla, beta-lactamase reporter, 18 h; 530 nm emission
# [8] = biological target: Retinoic acid receptor RXR-alpha (Homo sapiens) (UniProt P19793); experiment: as above
# Chain of Retinoic acid receptor RXR-alpha (Homo sapiens) (P19793 whole entry, looked up): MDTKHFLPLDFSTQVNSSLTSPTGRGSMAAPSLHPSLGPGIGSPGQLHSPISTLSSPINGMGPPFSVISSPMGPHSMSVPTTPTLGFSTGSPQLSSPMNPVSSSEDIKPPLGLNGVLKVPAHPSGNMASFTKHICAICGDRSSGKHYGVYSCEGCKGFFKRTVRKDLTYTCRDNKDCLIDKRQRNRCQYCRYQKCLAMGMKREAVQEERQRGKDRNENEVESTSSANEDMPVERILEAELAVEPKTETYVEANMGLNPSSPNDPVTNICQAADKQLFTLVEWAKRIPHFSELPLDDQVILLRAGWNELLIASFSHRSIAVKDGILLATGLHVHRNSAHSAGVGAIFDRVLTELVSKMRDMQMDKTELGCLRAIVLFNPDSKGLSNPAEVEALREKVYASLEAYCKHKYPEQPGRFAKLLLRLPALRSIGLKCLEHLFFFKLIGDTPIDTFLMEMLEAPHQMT
# [9] = biological target: Thyroid hormone receptor beta (Homo sapiens) (UniProt P10828); experiment: qHTS assay for small molecule agonists of thyroid hormone receptor beta signaling (AID 588545)
# Chain of Thyroid hormone receptor beta (Homo sapiens) (P10828 whole entry, looked up): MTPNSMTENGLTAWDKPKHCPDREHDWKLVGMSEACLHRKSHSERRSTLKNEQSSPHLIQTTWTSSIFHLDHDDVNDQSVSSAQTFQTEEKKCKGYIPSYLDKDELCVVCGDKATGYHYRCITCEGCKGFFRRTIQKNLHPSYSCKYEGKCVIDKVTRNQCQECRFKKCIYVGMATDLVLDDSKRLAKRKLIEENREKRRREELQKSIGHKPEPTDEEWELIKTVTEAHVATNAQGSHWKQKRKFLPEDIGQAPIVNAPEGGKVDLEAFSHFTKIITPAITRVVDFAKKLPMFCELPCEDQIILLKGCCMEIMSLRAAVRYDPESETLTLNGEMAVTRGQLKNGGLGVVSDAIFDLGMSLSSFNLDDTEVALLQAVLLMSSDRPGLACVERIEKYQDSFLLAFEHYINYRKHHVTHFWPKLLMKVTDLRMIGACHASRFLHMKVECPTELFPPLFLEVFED
# Method in brief: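 Agonist-mode beta-lactamase reporter assay, HEK 293 cells, 2% charcoal/dextran FBS; cells plated 4 hrs, compound 18 hrs at 37 C, CCF4 2 hrs RT. Normalized to 10 nM T3 (100%) and DMSO (0%); Hill fit gives EC50, efficacy.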
# [10] = qHTS assay for small molecule antagonists of retinoid X receptor alpha signaling (AID 588546; active means well fitted inhibition curve with a large enough effect in the signal ratio, with a control signal flat, not every such curve was filed as active; the % refers to the signal ratio; further: potency means the concentration at half of the fitted maximal effect;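 on max response: cells stimulated with 9-cis-retinoic acid as agonist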); conditions: HEK293T RXRa-UAS-bla, beta-lactamase ratio, antagonist mode; measured here: W530 green channel, cytotoxicity proxy
# Method in brief: (§2)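 Beta-lactamase reporter inhibition, read as CCF4 fluorescence ratio (ex 405, em 460/530 nm) after 2 h at RT. HEK293T UAS-bla cells, 2500/well, were stimulated with 9-cis-RA at 500 or 100 nM final alongside test compound for 18 h at 37 C.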
# [11] = biological target: Retinoic acid receptor RXR-alpha (Homo sapiens) (UniProt P19793); experiment: as above; conditions: HEK293T RXRa-UAS-bla, beta-lactamase ratio, antagonist mode
# Method in brief: as §2
# [12] = biological target: Thyroid hormone receptor beta (Homo sapiens) (UniProt P10828); experiment: qHTS assay for small molecule antagonists of thyroid hormone receptor beta signaling (AID 588547; active means well fitted inhibition curve with a large enough effect in the signal ratio, with a control signal flat, not every such curve was filed as active; the % refers to the signal ratio;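 further: cells stimulated with 0.4 nM T3 agonist during compound exposure; series mostly up to about 77 µM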); conditions: TR-UAS-bla HEK293, beta-lactamase ratio, antagonist mode, 18 h
# Method in brief: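 TR-UAS-bla GripTite HEK293 cells in 2% charcoal/dextran FBS medium; compounds 0.59 nM to 92 uM with T3 at 0.4nM final, 18 h at 37 C. Beta-lactamase read by CCF4 fluorescence (460/530 nm); Hill fits gave IC50 and efficacy.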
# [13] = biological target: Voltage-gated inwardly rectifying potassium channel KCNH2 (Homo sapiens) (UniProt Q12809); experiment: qHTS Assay for Small Molecule Inhibitors of the Human hERG Channel Activity (AID 588834; active means well fitted curve in the direction sought with a large enough effect; an effect the other way counts as inactive or inconclusive;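 further: lower thallium flux fluorescence means stronger hERG block; nearly all actives have a fitted effect of over 50% in size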; further: potency means the concentration at half of the fitted maximal effect)
# Method in brief: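 Concentration-response qHTS measuring drop in thallium-sensitive dye signal. U2OS cells carrying BacMam hERG; compound exposure ~10 min, then stimulation buffer and 2 min read at 1 sec intervals.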
# [14] = biological target: Luciferin 4-monooxygenase (Photinus pyralis) (UniProt P08659); experiment: Biochemical firefly luciferase enzyme assay for NPC (AID 624030; active means well fitted curve in the direction sought with a large enough effect; an effect the other way counts as inactive or inconclusive;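 further: purified P. pyralis luciferase at 10 nM with luciferin and ATP substrate; series mostly up to about 59 µM; nearly all actives have a fitted effect of over 70% in size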)
# Chain of Luciferin 4-monooxygenase (Photinus pyralis) (P08659 whole entry, looked up): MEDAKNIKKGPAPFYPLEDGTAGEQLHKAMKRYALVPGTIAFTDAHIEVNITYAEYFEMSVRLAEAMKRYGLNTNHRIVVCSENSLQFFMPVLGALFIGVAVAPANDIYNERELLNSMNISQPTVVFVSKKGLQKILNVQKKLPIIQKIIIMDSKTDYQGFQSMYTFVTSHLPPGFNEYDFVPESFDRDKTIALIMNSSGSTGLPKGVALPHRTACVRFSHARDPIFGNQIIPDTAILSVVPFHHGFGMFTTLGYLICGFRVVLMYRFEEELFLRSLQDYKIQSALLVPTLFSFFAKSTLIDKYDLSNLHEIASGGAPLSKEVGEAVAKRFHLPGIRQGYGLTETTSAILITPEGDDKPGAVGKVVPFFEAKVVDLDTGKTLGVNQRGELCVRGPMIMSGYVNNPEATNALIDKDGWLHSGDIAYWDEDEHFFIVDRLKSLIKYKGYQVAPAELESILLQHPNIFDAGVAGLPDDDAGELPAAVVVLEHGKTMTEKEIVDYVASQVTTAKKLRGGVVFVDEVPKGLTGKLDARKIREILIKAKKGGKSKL
# Method in brief: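 Purified P. pyralis luciferase at 10 nM in 50 mM Tris Acetate (final), luminescence read within 5 minutes of enzyme addition to compounds. Activity normalised to PTC124 versus DMSO; concentration-response curves classed by r2, magnitude and activity.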
# [15] = S16 Schwann cell viability assay (CellTiter-Glo assay) (AID 624031; active means well fitted curve in the direction sought with a large enough effect; an effect the other way counts as inactive or inconclusive; further: nearly all actives have a fitted effect of over 70% in size; further: potency means the concentration at half of the fitted maximal effect)
# Method in brief: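 Rat S16 Schwann cells without reporter constructs received compound or DMSO for 24 h at 37 °C under 5% CO2. Cellular ATP was then quantified by CellTiter-Glo luminescence, with vehicle wells defined as 0% activity and cell-free wells as reference.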
# [16] = biological target: Peroxisome proliferator-activated receptor gamma (Homo sapiens) (UniProt P37231); experiment: qHTS assay for small molecule antagonists of peroxisome proliferator-activated receptor gamma signaling (AID 588537; active means well fitted inhibition curve with a large enough effect in the signal ratio, with a control signal flat, not every such curve was filed as active; the % refers to the signal ratio; further: potency means the concentration at half of the fitted maximal effect)
# Chain of Peroxisome proliferator-activated receptor gamma (Homo sapiens) (P37231 whole entry, looked up): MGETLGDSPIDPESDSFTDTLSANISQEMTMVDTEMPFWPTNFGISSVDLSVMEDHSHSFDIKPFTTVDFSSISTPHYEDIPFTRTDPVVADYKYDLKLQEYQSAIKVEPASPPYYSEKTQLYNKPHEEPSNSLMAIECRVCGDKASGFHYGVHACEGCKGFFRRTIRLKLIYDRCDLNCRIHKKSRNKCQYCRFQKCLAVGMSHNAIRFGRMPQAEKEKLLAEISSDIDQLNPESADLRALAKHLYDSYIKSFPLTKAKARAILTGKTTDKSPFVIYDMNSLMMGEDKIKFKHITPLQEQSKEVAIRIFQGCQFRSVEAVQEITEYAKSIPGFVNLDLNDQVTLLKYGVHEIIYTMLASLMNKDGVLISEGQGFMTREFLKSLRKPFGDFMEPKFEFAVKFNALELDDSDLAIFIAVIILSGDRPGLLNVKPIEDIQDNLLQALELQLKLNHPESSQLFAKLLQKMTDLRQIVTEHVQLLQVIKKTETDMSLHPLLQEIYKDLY
# Method in brief: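 PPARγ-UAS-bla HEK293 cells (3000/well) in 1% charcoal/dextran-stripped FBS are treated with compound, then stimulated with 50 nM rosiglitazone for 16 h at 37 °C. Read-out is CCF4 β-lactamase fluorescence after 2 h at RT. IC50 comes from Hill fits normalised to rosiglitazone and DMSO.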
# [17] = biological target: Glucocorticoid receptor (Homo sapiens) (UniProt P04150); experiment: qHTS assay for small molecule agonists of glucocorticoid receptor signaling (AID 588532; active means well fitted curve in the direction sought with a large enough effect in the signal ratio, with a control signal flat; the % refers to the signal ratio); conditions: HeLa MMTV-bla, beta-lactamase ratio, agonist, 18 h; stronger effect = higher value; percent of dexamethasone control, DMSO zero
# Chain of Glucocorticoid receptor (Homo sapiens) (P04150 whole entry, looked up): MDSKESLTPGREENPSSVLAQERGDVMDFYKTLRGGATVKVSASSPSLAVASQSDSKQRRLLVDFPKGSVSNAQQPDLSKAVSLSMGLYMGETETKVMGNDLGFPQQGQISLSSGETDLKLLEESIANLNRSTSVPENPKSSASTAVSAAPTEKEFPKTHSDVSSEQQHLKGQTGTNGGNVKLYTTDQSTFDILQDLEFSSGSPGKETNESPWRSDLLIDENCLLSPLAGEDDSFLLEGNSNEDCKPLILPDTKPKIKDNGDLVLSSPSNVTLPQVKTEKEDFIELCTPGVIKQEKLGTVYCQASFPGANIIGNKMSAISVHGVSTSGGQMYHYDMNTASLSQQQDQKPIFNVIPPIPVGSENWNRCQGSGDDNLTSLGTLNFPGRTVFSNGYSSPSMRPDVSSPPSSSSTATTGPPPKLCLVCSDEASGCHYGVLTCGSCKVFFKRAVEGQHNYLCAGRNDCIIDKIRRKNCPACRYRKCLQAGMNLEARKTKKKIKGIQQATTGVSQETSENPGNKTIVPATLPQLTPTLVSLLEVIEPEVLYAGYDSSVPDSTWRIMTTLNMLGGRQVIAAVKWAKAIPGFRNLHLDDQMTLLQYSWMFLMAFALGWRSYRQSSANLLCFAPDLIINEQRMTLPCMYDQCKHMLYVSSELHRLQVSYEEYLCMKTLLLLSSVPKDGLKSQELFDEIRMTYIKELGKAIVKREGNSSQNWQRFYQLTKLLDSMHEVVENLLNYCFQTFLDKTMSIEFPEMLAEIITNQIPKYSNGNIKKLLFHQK
# Method in brief: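 Cells were plated and rested 3-5 h at 37 C, compounds were added in titration and incubated 18 h, then CCF4 substrate was loaded for 2 h at RT before reading blue/green fluorescence. EC50 came from Hill-equation fitting.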
# [18] = biological target: Glucocorticoid receptor (Homo sapiens) (UniProt P04150); experiment: qHTS assay for small molecule antagonists of glucocorticoid receptor signaling (AID 588533; active means well fitted inhibition curve with a large enough effect in the signal ratio, with a control signal flat, not every such curve was filed as active; the % refers to the signal ratio; further: potency means the concentration at half of the fitted maximal effect)
# Method in brief: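 Antagonist-mode qHTS: compound titrations added to GRE-bla HeLa cells, then dexamethasone 2 nM final; 18 h, 37 C. CCF4 FRET fluorescence normalized to dexamethasone and DMSO; IC50 from Hill fit.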
# [19] = biological target: Peroxisome proliferator-activated receptor gamma (Homo sapiens) (UniProt P37231); experiment: qHTS assay for small molecule agonists of peroxisome proliferator-activated receptor gamma signaling (AID 588536; active means well fitted curve in the direction sought with a large enough effect in the signal ratio, with a control signal flat, not every such curve was filed as active; the % refers to the signal ratio)
# Method in brief: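 Ratiometric blue/green fluorescence (405 nm excitation; 460 and 530 nm emission) from CCF4-loaded HEK293 reporter cells serves as signal. Exposure to test compounds lasts 16 h at 37 C in medium containing 1% charcoal/dextran-treated serum.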
# [20] = S16 Schwann cell PMP22 intronic element firefly luciferase assay (AID 624032; active means well fitted curve in the direction sought with a large enough effect; an effect the other way counts as inactive or inconclusive; further: nearly all actives have a fitted effect of over 30% in size; further: potency means the concentration at half of the fitted maximal effect)
# Method in brief: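 Rat S16 Schwann cells stably carrying firefly luciferase driven by a PMP22 intronic element, in 10% FBS, treated 24 h at 37 C. ONE-Glo luminescence normalized to PTC124 control and DMSO (0%); curves classed by r2, magnitude and activity.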
smiles,measurement,setting,value
CCCCCC(N)=O,outcome,[1],inactive
CN(C)CCC(c1ccccc1)c1ccccn1 (stereo not drawn),outcome,[1],inactive
Nc1ccn([C@H]2CC[C@@H](CO)O2)c(=O)n1,outcome,[1],inactive
C[C@]12CCC(=O)C=C1CC[C@@H]1[C@@H]2[C@@H](O)C[C@@]2(C)[C@H]1CC[C@]2(O)C(=O)CO,outcome,[1],inactive
CNC(=O)Oc1cccc2ccccc12,Potency,[2],inactive
same,outcome,[1],inactive
same,max response,[3],25.4%
same,Potency,[4],inactive
same,outcome,[5],inactive
same,outcome,[6],inactive
same,max response,[7],-5.93% and -0.426%
same,outcome,[8],inactive
same,outcome,[9],inactive
same,max response,[10],-8.18% and 5.92%
same,max response,[11],8.76% (inactive) and -2.97% (inactive)
same,activity change % (negative = inhibition),[12],-1.73% (inactive) and -9.05% (inactive)
same,Potency,[13],inactive
same,Potency,[14],inactive
same,Potency,[15],inactive
Oc1ccc(Cl)cc1Cc1cc(Cl)ccc1O,Potency,[2],7.94 µM (active)
same,outcome,[1],inactive
same,Potency,[16],35.5 µM (active)
same,max response,[10],-8.06%
same,Potency,[11],14.1 µM (active)
same,Potency,[13],inactive
CC(=O)[C@@]1(O)CC[C@H]2[C@@H]3CCC4=CC(=O)CC[C@]4(C)[C@H]3CC[C@@]21C,outcome,[1],inactive
O=c1n(Cl)c(=O)n(Cl)c(=O)n1Cl,activation,[17],0.274% (inactive)
same,Potency,[18],inactive
same,outcome,[1],inactive
same,outcome,[19],inactive
same,Potency,[16],inactive
same,outcome,[5],inactive
same,outcome,[6],inactive
same,max response,[7],-19.7%
same,outcome,[8],inactive
same,outcome,[9],inactive
same,max response,[10],-7.37%
same,max response,[11],2.47% (inactive)
same,activity change % (negative = inhibition),[12],4.09% (inactive)
same,Potency,[13],inactive
same,Potency,[14],inactive
same,Potency,[15],inactive
same,Potency,[20],inactive
CCC(=O)O[C@H]1CC[C@H]2[C@@H]3CCC4=CC(=O)CC[C@]4(C)[C@H]3CC[C@]12C,Potency,[18],31.6 µM (active)
same,outcome,[1],inactive
same,max response,[3],-14.3%
same,Potency,[4],inactive
same,outcome,[6],inactive
same,outcome,[9],inactive
same,max response,[10],1.48%
same,max response,[11],-0.425% (inactive)
same,activity change % (negative = inhibition),[12],4.79% (inactive)
same,Potency,[13],inactive
same,Potency,[14],inactive
same,Potency,[15],inactive
same,Potency,[20],inactive
CN(C)C(=S)SSC(=S)N(C)C,activation,[17],0.667% (inactive) and -2.28% (inactive)
same,Potency,[18],inactive
same,outcome,[1],inactive
same,max response,[3],11.3%
same,Potency,[4],inactive
same,outcome,[6],inactive
same,outcome,[9],inactive
same,max response,[10],18.1%
same,Potency,[11],44.7 µM (active)
same,Potency,[13],inactive and 44.7 µM (active)
same,Potency,[15],2.56 µM (active)
same,Potency,[20],1.44 µM (active)
